# From PubChem
# Only some compounds are listed: those with a hit (about 2.9% of all), similar ones and a draw of the others.
# EPAC2 ant val = validation of human EPAC2 antagonists. Potency, µM (doses to about 112 µM), for inactives: at the top dose activity, negative = inhibition, most hits filed as inhibitors. EPAC2 Rap1B BODIPY-GDP exchange, fluorescence. Q8WZA2. 16,000 tested, 1.7% active. AID 1645886;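 note: 100% = activation by cAMP agonist control; nearly all actives have a fitted effect of over 40% in size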
#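 Normalized against a 6.5 mM cAMP agonist control, compounds were tested on 100 nM EPAC2 exchanging Rap1B-bound BODIPY-GDP (250 nM) for 50 uM GDP. Fluorescence drop (ex 480, em 540 nm) was tracked at room temperature over 30 min at 5-min intervals.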
# EPAC1 ag val = validation of human EPAC1 agonists | O95398 | Potency, µM, for the others: max response, positive = active, hits mostly activators | 16,000 tested, 1% active | EPAC1 Rap1b BODIPY-GDP exchange, fluorescence; note: nearly all actives have a fitted effect of over 70% in size
# Numbers without * were called inactive; i = inactive; ? = inconclusive; . = no result shown; ! = not confirmed by another sample; [ ] = another dose, or the depositor's remark. Calls come from the whole dose curve; as a rule, active = well fitted curve in the direction sought with a large enough effect; inconclusive = small, poorly fitted or top-dose-only effect, or another doubt; inactive = no such curve, though single readings can be large; an effect the other way counts as inactive or inconclusive. Unless noted, % is set by controls: 0 for no effect and ±100 for the full control effect; potency is the fitted concentration of half-maximal effect.
SMILES,EPAC2 ant val,EPAC1 ag val
Cc1ccccc1-c1ccc(CN2CCc3nnc(C(NS(C)(=O)=O)C(C)C)n3CC2)cc1 (centres undefined),?,-7.5%
CCCCC(=O)O[C@H]1CC[C@H]2[C@@H]3CCc4cc(O)ccc4[C@H]3CC[C@]12C,50.1µM*,-110.4%
CCC[C@@]1(CCc2ccccc2)CC(O)=C([C@H](CC)c2cccc(NS(=O)(=O)c3ccc(C(F)(F)F)cn3)c2)C(=O)O1,.,22.9%
O=C(C[n+]1cccc2cc(Cl)ccc21)c1ccc(Br)cc1,-26.1%,112µM*
COc1ccc(Nc2ncc3nc(-c4cccs4)c(=O)n(Cc4cccc(OC)c4)c3n2)cc1,12.4%,?
Cc1ccc(C)c(S(=O)(=O)NCc2nc(N3CCCC3)c3cc(Cl)ccc3n2)c1,-27.4%,17.8%
C1=Cc2ccccc2/C1=C\c1ccc2c(c1)OCO2,?,100µM*
CN(C)c1ccc(/C=C/c2ccnc3c2ccc2c(/C=C/c4ccc(N(C)C)cc4)ccnc23)cc1,?,-5.3%
O=c1c(-c2cccs2)nc2cnc(N3CCNCC3)nc2n1Cc1cccs1,56.2µM*,?
COc1ccc2c(c1)-c1nc(-n3ncc(C(=O)NC[C@@H]4CCCN5CCCC[C@H]45)c3C)ncc1CC2,-5.1%,5.1%
Cc1nc2sccn2c1CN1CCOc2ccc(CN3CCN(c4ccc(F)cc4)CC3)cc2C1,?,-3.4%
Cc1onc(-c2ccccc2)c1C(=O)NCCN1Cc2ccccc2OC(c2ccsc2)C1 (centres undefined),-21.6%,-12.8%
O=C1OC2(c3ccc(O)cc3Oc3cc(O)ccc32)c2ccccc21,41.5%,?
C#C[C@]1(OC(C)=O)CCC2C3CCC4=CC(=O)CCC4C3CC[C@]21C (some centres undefined),79.4µM*,16.1%
Cc1noc(C)c1-c1nc(N(C)Cc2ccco2)c2ccccc2n1,20µM*,?
Cc1cc(-c2ccnc(-n3ncc(C(=O)NCC4COCCO4)c3C3CC3)n2)c(C)s1 (centres undefined),-27.2%,14.4%
COc1cccc(Cn2c(=O)c(-c3cccs3)nc3cnc(Nc4cccc(OC)c4)nc32)c1,-3.3%,112µM*
N#CCCn1c(=O)c(-c2ccc(Cl)cc2)nc2cnc(Nc3ccccc3)nc21,-3.0%,112µM*
CC1(C)C(OC(=O)CCC(=O)O)CC[C@]2(C)C1CC[C@@]1(C)C2C(=O)C=C2[C@@H]3C[C@@](C)(C(=O)O)CC[C@]3(C)CCC21C (some centres undefined),3.98µM*,?
COc1ccc(-c2nc3cnc(N4CCNCC4)nc3n(Cc3cccc(OC)c3)c2=O)cc1,-98.1%,?
CC(=O)N[C@@H](CSC/C=C(\C)CC/C=C(\C)CC/C=C(\C)CCC=C(C)C)C(=O)O,89.1µM*!,-2.4%
C[C@]12CC[C@@H]3c4ccc(O)cc4CC[C@H]3[C@@H]1CC[C@@H]2OP(=O)(O)O,1.4%,1.7%
O=C(CO)[C@@H](O)[C@H](O)[C@@H](O)C(=O)O,-2.6%,0.7%
COc1cc(=O)n2c(c1C(=O)N(C)Cc1nccs1)CCN(Cc1cc(C)cc(C)c1)CC2,5.5%,-12.7%
COc1cc2c(cc1OC)-c1cc(=Nc3c(C)cc(C)cc3C)n(C)c(=O)n1CC2,14.1µM*!,?
SMILES,EPAC2 ant val,EPAC1 ag val
CC1c2ccccc2CN1NC(=O)c1ccc(Cl)c(S(N)(=O)=O)c1 (centres undefined),-12.8%,5.3%
COCCOC(=O)C1=C(C)NC(C)=C(C(=O)OC(C)C)C1c1cccc([N+](=O)[O-])c1 (centres undefined),?,3.9%
C#C[C@]1(O)CC[C@H]2[C@@H]3CCc4cc(O)ccc4[C@H]3CC[C@@]21C,-19.6%,-37.3%
COc1cc(CN2CCC3(CCC(CNC(=O)c4ccccc4)O3)CC2)cc(OC)c1 (centres undefined),4.8%,-14.2%
COc1cccc(Nc2ncc3nc(-c4ccccc4)c(=O)n(C4CC4)c3n2)c1,-11.6%,-37.1%
CCCCC(CC)CN=C(N)NC(N)=NCCCCCCN=C(N)NC(N)=NCC(CC)CCCC (centres undefined),56.2µM*,-49.0%
O=C1CCCCN1CCC(=O)N1CCOc2ccc(C(O)C3CCCCC3)cc2C1 (centres undefined),?,-27.1%
Cc1cc(OCCOCC[N+](C)(C)Cc2ccccc2)ccc1C(C)(C)CC(C)(C)C,?,-18.0%
CCCCC[C@H]1CN(Cc2ccccc2)C(=O)[C@@H]1CC(=O)NCc1ccc(OC)cc1,22.4µM*,-81.9%
CCC(C)[C@H]1O[C@]2(C=C[C@@H]1C)C[C@@H]1C[C@@H](C/C=C(\C)[C@@H](O[C@H]3C[C@H](OC)[C@@H](O[C@H]4C[C@H](OC)[C@H](NC(C)=O)[C@H](C)O4)[C@H](C)O3)[C@@H](C)/C=C/C=C3\CO[C@@H]4[C@H](O)C(C)=C[C@@H](C(=O)O1)[C@]34O)O2 (some centres undefined),-7.5%,-10.4%
C(=C\c1nccc2ccccc12)/c1ccc(N2CCOCC2)cc1,6.1%,100µM*
COCCn1c(=O)c(CCc2ccccc2)nc2cnc(Nc3ccccc3)nc21,-11.8%,-21.2%
COCC(=O)Nc1cc(C(=O)N2CCc3c([nH]c4ccccc34)C2)cc2nc(-c3ccccc3)n(C)c12,?,1.2%
CC(=O)OCC(=O)[C@@]1(O)CC[C@H]2[C@@H]3CCC4=CC(=O)CC[C@]4(C)C3=CC[C@@]21C,-2.9%,-11.2%
COCCn1c(=O)c(-c2ccccc2)nc2cnc(Nc3ccccc3)nc21,-15.0%,-14.5%
O=S(=O)(O)c1cc(I)c(O)c2ncccc12,18.3%,13.2%
O=C1C=CC(=C(c2ccc(O)cc2)c2ccc(O)cc2)C=C1,?,100µM*
CCCCCCCCCC[n+]1ccc(/C=C/c2c[nH]c3ccccc23)cc1,i,100µM*
COCCn1c(=O)c(C)nc2cnc(Nc3cccc(OC)c3)nc21,-9.1%,-5.9%
O=C1CCN(Cc2ccccc2)CCN1[C@H](COc1ccccc1)Cc1ccccc1,79.4µM*,-6.9%
CC1=C(C(=O)OC(C)C)C(c2cccc([N+](=O)[O-])c2)C(C(=O)OC2CN(C(c3ccccc3)c3ccccc3)C2)=C(N)N1 (centres undefined),1.0%,100µM*
O=C(C[n+]1cccc2cc(Cl)ccc21)c1ccc(I)cc1,-10.5%,7.2%
NCCC[C@H](N)C(=O)O,4.0%,6.4%
C1=Cc2ccccc2/C1=C/c1ccc(/C=C2\C=Cc3ccccc32)cc1,17.4%,?
COc1ccc(-c2nc3cc(C)ccc3cc2CN(C(=O)c2ccc(C)s2)C2CC2)cc1OC,?,4.7%
SMILES,EPAC2 ant val,EPAC1 ag val
O=C1c2ccccc2C(=O)c2c(O)ccc(O)c21,57.3%,-22.9%
NC[C@@H]1O[C@H](O[C@H]2[C@H](O)[C@H](O[C@H]3[C@@H](O)[C@H](N)C[C@H](N)[C@H]3O[C@H]3O[C@H](CN)[C@H](O)[C@H](O)[C@H]3N)O[C@@H]2CO)[C@@H](N)[C@@H](O)[C@@H]1O,16.7%[29.6 µM],-21.8%
CCCCCCCCCCCCCCCC[n+]1ccc(/C=C/c2c(C)[nH]c3ccccc23)cc1,?,-44.6%
CN(Cc1ccco1)c1nc(-c2ccoc2)nc2ccccc12,25.1µM*,?
C[C@H](CSC(=O)c1ccccc1)C(=O)N1C[C@@H](Sc2ccccc2)C[C@H]1C(=O)O,5.3%,-21.0%
Cc1cc2c(c(-c3ccc4nc(C)ccc4c3)c1)OC(CNC(=O)Cc1ccn(C)c1)C2 (centres undefined),?,10.6%
Cc1ccc(S(=O)(=O)NC(=O)N[C@@H](C)Cc2ccccc2)cc1,-4.4%,-3.5%
